# Compound activity as filed in PubChem.
# OTUD3 inh: inhibitors of human OTUD3 deubiquitinase; Q5T2D3; purified OTUD3, Ub-rhodamine fluorescence, 2 h; inhibition, % at 25 µM; actives 0.7% (n = 47,000)
# Target sequence (Q5T2D3 whole entry, looked up): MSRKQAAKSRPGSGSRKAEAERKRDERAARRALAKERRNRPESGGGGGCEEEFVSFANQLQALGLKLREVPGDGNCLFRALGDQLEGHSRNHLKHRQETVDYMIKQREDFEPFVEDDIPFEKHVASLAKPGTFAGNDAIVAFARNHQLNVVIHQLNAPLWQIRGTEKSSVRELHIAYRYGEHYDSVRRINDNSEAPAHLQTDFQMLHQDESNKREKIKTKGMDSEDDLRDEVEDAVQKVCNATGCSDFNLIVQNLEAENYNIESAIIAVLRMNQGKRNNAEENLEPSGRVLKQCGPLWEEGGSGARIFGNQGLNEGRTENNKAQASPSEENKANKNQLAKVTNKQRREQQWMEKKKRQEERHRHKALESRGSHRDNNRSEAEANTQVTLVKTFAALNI
# UCHL1 block: inhibitors of human UCHL1 deubiquitinase | P09936 | purified UCHL1, Ub-rhodamine cleavage fluorescence | inhibition, % at 20 µM | actives 0.2% (n = 47,000)
# USP7 block: inhibitors of human USP7 deubiquitinase; actives 0.3% (n = 47,000); purified USP7, Ub-rhodamine cleavage fluorescence; AID 1645854; inhibition, % at 20 µM
# USP10 inh: human USP10 deubiquitinase inhibition; AID 1645856; purified USP10, Ub-rhodamine fluorescence, 60 min; inhibition, % at 20 µM; actives 1.1% (n = 47,000)
# * marks the source's active call; other numbers are inactive results. Rows were chosen to be rich in hits. Some 1.7% of all compounds tested hit in one or more screens of this group. Rule as the data show it: active = inhibition above about 30%; inactive = the rest.
SMILES,OTUD3 inh,UCHL1 block,USP7 block,USP10 inh
O=C1CC(c2ccccc2F)c2c(nc(-c3ccccc3)[nH]c2=O)N1 (centres undefined),0,5,7,1
Cc1ccc2nc(NC(=O)c3ccccc3OCc3ccccc3Cl)sc2c1,7,1,4,3
O=C(NCCNc1ccc(Nc2ccncc2)nn1)Nc1ccccc1F,3,0,5,1
COc1ccc(OC)c(C2=NO[C@]3(C(=O)Nc4ccccc43)[C@H]2C(=O)c2ccco2)c1,1,4,9,2
Cc1n[nH]c(C)c1CC(=O)N1CCCC(c2ccc3cn[nH]c3n2)C1 (centres undefined),-2,-2,2,1
COC(=O)c1ccc2c(=O)n(CCCCCC(=O)N3CCN(c4ccccc4OC)CC3)c(=O)[nH]c2c1,-10,0,-3,-4
CC(OC(=O)c1cc(S(=O)(=O)Nc2ccccc2F)ccc1Cl)C(=O)Nc1ccc([N+](=O)[O-])cc1C(F)(F)F (centres undefined),5,6,2,36*
O=C(COC(=O)c1ccc(NS(=O)(=O)c2ccc(F)c(F)c2)cc1)Nc1ccc(OCc2ccccc2)cc1,5,0,4,53*
Cc1ccc(-c2cc(-c3ccc(F)cc3)[nH]c(=O)c2C#N)cc1,-2,1,9,19
CC(C)=CCC/C(C)=C/COc1ccc(/C=C2\C(=O)N(O)[C@@H](C)C(=O)N2O)cc1,6,1,-18,38*
COc1ccccc1NC(=O)c1nc(-c2cn(-c3cccc(F)c3)nn2)no1,-5,12,14,42*
Cc1nc(-c2csc(S(=O)(=O)Nc3cccc(F)c3)c2)no1,9,2,5,1
CC1(C)CC[C@]2(C(=O)O)CC[C@]3(C)C(=CCC4[C@@]5(C)CC[C@H](O)[C@@](C)(CO)C5CC[C@]43C)[C@@H]2C1 (some centres undefined),81*,1,11,12
SC(COCc1ccccc1)CN1CCN(c2ccccc2)CC1 (centres undefined),33*,2,7,3
O=C(COC(=O)c1ccc2c(c1)OCO2)Nc1ccc2[nH]c(=O)[nH]c2c1,24,3,10,19
O=C(COc1ccc(N2CC(C(=O)NCc3ccc4c(c3)OCO4)CC2=O)cc1)Nc1ccc(Cl)cc1 (centres undefined),10,4,22,38*
CCOc1ccc(S(=O)(=O)N2CCCCC2)cc1NC(=O)Cc1cc(OC)c(OC)c(OC)c1,14,7,5,0
Cc1cc(Nc2ncc(Cl)cc2Cl)n(-c2ccccc2C(F)(F)F)n1,6,4,-143,0
CC(=O)Nc1cccc(NC(=O)Cn2ccc3cc(Br)ccc32)c1,33*,-1,13,10
Cc1cccc(C(=O)Nc2cccc(SC(C(=O)Nc3ccc(Cl)c(C(=O)O)c3)c3ccccc3)c2)c1 (centres undefined),21,7,11,69*
COc1ccccc1NS(=O)(=O)c1cc(C(=O)NCc2ccncc2)ccc1C,5,6,5,1
CC(C)=CCC/C(C)=C/Cc1c(O)cc2c(c1O)C(=O)OC2,79*,83*,88*,64*
COc1ccc(C)cc1NC(=O)C1CC(=O)Nc2nc(SCc3ccccc3)nn21 (centres undefined),8,3,6,34*
Nc1c(C(=O)NCc2ccccc2)nsc1C(=O)NCCN1CCCC1,-15,-1,-17,-5
CCC(C)[C@H](NC(=O)N1CCn2c1nc1ccccc12)C(=O)NCCCc1ccccc1 (some centres undefined),4,6,3,13
SMILES,OTUD3 inh,UCHL1 block,USP7 block,USP10 inh
Nc1ncnc2c1ncn2[C@@H]1O[C@H](CO)C[C@@H]1O,50*,16,30*,28
Cc1ccc(NC(=O)Nc2ccc(C)n(CC(=O)Nc3ccccc3)c2=O)cc1,4,2,20,39*
O=C(c1cc(S(=O)(=O)Nc2ccc(Cl)cc2)ccc1Cl)N1CCCc2ccccc21,-36,5,-20,36*
CSc1cccc(NC(=O)CCc2nc3cccnc3n2Cc2ccccc2)c1,-12,-3,-9,-2
CC(=O)c1cc(-c2ccc(F)cc2)n(CC(=O)Nc2cccc(C)c2C)c1C,35*,1,11,35*
Cc1ccc(Cn2c(=O)n(CCC(=O)NCCc3ccccc3)c(=O)c3ccccc32)cc1,25,3,10,15
Cc1ccccc1NC(=O)Cc1nnc2c(-c3nc(C4CC4)no3)cccn12,15,-2,1,-3
CCc1ccc(NC(=O)CCc2nc3cccnc3n2Cc2ccccc2)cc1,46*,4,6,11
CCc1cc(C2CCCN2C(=O)c2c(-c3ccccc3Cl)noc2C)on1 (centres undefined),-1,-1,-2,3
Cc1cccc(CN2CC(c3noc(-c4ccncc4)n3)CC2=O)c1 (centres undefined),11,4,0,-2
COc1cccc(NC(=O)C2C3C=CC4(O3)C2C(=O)N(CCc2ccc(Cl)cc2)C4C(=O)NC2CCCCC2)c1 (centres undefined),9,2,7,35*
O=C(CCn1c(=O)c2ccccc2n(Cc2cccc([N+](=O)[O-])c2)c1=O)NCc1ccc2c(c1)OCO2,11,4,7,3
Cc1ccc(C(C(=O)Nc2ccc(F)cc2)N(C(=O)c2cnccn2)c2ccc3c(c2)OCO3)cc1 (centres undefined),-9,0,-4,-3
O=C(CSc1nnc2c3ccccc3nc(-c3ccco3)n12)N1CCCc2ccccc21,-27,-2,1,48*
CCOc1ccccc1NC(=O)Cn1c(=O)n(CCC(=O)NC2CCCC2)c(=O)c2ccccc21,17,1,3,2
Cc1ccc(NC(=O)Cn2c(=O)n(CC(=O)NCCc3ccccc3)c(=O)c3sccc32)cc1C,1,0,19,40*
Cc1noc(-c2cccnc2-n2cnc(C(=O)Nc3ccc(F)cc3)c2)n1,0,-3,-3,-3
COC1=CC(=O)c2c(O)c3c(c(C)c2C1=O)C[C@@]1(O)[C@H](O[C@H]2CC[C@H](O[C@H]4C[C@@](C)(O)[C@H](OC(=O)c5c(C)ccc(C)c5O)[C@H](C)O4)[C@@H](C)O2)C(=O)C(C(C)=O)=C(O)[C@@]1(O)C3=O,53*,58*,55*,-6
COc1ccc(NS(=O)(=O)c2cc(NC(=O)CC(=O)c3ccc([N+](=O)[O-])cc3)ccc2Cl)cc1,-4,-1,7,58*
Cn1ccc(-c2nc3ccccc3[nH]2)n1,-2,0,-1,3
COc1cccc(NC(=O)C2C3C=CC4(O3)C2C(=O)N(CCc2ccccc2Cl)C4C(=O)NC2CCCCC2)c1 (centres undefined),32*,-2,-25,-1
Cc1cc(C)c2sc(N(CCCn3ccnc3)C(=O)Cc3ccccc3)nc2c1,35*,5,10,5
Clc1ccccc1CN1CCC(c2nc(-c3cccnc3)no2)CC1,-3,-1,-1,-1
O=C(O)c1ccc(Cl)c(NC(=O)C2COc3ccccc3O2)c1 (centres undefined),-3,-5,58*,-2
